# Measured values as given in publication PMC11006913.
# Tests used:
# Assay in all cases: PBM; 200 nM protein, PBS
# Conditions in all cases: dsDNA, one strand shown
# HOXA7 [1] = target: HOXA7 (Homo sapiens, UniProt P31268 116-202)
# PRRX1 [2] = target: PRRX1 (Homo sapiens, UniProt P54821 80-166, F113S)
# HOXB6 [3] = target: HOXB6 (Homo sapiens, UniProt P17509 132-218, K202E)
# ALX1 [4] = target: ALX1 (Homo sapiens, UniProt Q15699 118-204, L144V)
# ALX3 [5] = target: ALX3 (Homo sapiens, UniProt O95076 139-225, N203Q)
# Chain of ALX3 (Homo sapiens, UniProt O95076 139-225, N203Q) (O95076 139-225 N203Q): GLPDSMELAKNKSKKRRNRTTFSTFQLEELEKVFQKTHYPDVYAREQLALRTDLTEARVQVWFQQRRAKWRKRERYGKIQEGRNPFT
# ALX1 [6] = target: ALX1 (Homo sapiens, UniProt Q15699 118-204, L144R)
# Chain of ALX1 (Homo sapiens, UniProt Q15699 118-204, L144R) (Q15699 118-204 L144R): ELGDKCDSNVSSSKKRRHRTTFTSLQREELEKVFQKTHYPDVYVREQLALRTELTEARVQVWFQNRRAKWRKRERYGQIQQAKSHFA
# HOXC10 = HOXC10 (Homo sapiens, UniProt Q9NYD6 254-340, K271E)
# Chain of HOXC10 (Q9NYD6 254-340 K271E): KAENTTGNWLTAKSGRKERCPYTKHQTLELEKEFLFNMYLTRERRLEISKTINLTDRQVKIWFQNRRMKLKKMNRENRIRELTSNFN
# ALX3 [7] = target: ALX3 (Homo sapiens, UniProt O95076 139-225)
# Chain of ALX3 (Homo sapiens, UniProt O95076 139-225) (O95076 139-225): as the sequence (O95076 139-225 N203Q) above, with Q65N counted along it
# PROP1 [8] = target: PROP1 (Homo sapiens, UniProt O75360 56-141)
# Chain of PROP1 (Homo sapiens, UniProt O75360 56-141) (O75360 56-141): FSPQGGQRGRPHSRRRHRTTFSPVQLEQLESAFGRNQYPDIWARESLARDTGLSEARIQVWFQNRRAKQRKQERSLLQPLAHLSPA
# PROP1 [9] = target: PROP1 (Homo sapiens, UniProt O75360 56-141, R99H)
# Chain of PROP1 (Homo sapiens, UniProt O75360 56-141, R99H) (O75360 56-141 R99H): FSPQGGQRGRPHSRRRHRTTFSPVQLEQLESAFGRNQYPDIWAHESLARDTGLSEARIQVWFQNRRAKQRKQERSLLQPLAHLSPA
# ALX3 [10] = target: ALX3 (Homo sapiens, UniProt O95076 139-225, L168Q)
# Chain of ALX3 (Homo sapiens, UniProt O95076 139-225, L168Q) (O95076 139-225 L168Q): as the sequence (O95076 139-225 N203Q) above, with L30Q, Q65N counted along it
# ALX3 [11] = target: ALX3 (Homo sapiens, UniProt O95076 139-225, L168V)
# Chain of ALX3 (Homo sapiens, UniProt O95076 139-225, L168V) (O95076 139-225 L168V): as the sequence (O95076 139-225 N203Q) above, with L30V, Q65N counted along it
# PROP1 [12] = target: PROP1 (Homo sapiens, UniProt O75360 56-141, F88S)
# Chain of PROP1 (Homo sapiens, UniProt O75360 56-141, F88S) (O75360 56-141 F88S): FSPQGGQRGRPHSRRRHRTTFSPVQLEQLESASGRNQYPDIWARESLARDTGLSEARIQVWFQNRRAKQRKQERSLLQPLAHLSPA
# HOXA7 [13] = target: HOXA7 (Homo sapiens, UniProt P31268 116-202, W177C)
# Chain of HOXA7 (Homo sapiens, UniProt P31268 116-202, W177C) (P31268 116-202 W177C): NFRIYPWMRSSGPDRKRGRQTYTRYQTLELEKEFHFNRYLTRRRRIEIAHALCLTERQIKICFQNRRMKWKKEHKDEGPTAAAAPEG
# ALX1 [14] = target: ALX1 (Homo sapiens, UniProt Q15699 118-204)
# Chain of ALX1 (Homo sapiens, UniProt Q15699 118-204) (Q15699 118-204): as the sequence (Q15699 118-204 L144R) above, with R27L counted along it
# ALX3 [15] = target: ALX3 (Homo sapiens, UniProt O95076 139-225, N203S)
# Chain of ALX3 (Homo sapiens, UniProt O95076 139-225, N203S) (O95076 139-225 N203S): as the sequence (O95076 139-225 N203Q) above, with Q65S counted along it
# PRRX1 [16] = target: PRRX1 (Homo sapiens, UniProt P54821 80-166)
# Chain of PRRX1 (Homo sapiens, UniProt P54821 80-166) (P54821 80-166): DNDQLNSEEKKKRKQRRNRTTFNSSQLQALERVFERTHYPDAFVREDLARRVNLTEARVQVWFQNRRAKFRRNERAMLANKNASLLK
# HOXB6 [17] = target: HOXB6 (Homo sapiens, UniProt P17509 132-218)
# Chain of HOXB6 (Homo sapiens, UniProt P17509 132-218) (P17509 132-218): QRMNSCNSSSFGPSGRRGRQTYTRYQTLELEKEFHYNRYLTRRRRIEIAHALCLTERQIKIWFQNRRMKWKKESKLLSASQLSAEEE
# NKX2-5 [18] = target: NKX2-5 (Homo sapiens, UniProt P52952 125-210, R139K)
# Chain of NKX2-5 (Homo sapiens, UniProt P52952 125-210, R139K) (P52952 125-210 R139K): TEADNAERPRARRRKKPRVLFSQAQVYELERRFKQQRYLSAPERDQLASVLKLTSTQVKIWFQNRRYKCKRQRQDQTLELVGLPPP
# NKX2-5 [19] = target: NKX2-5 (Homo sapiens, UniProt P52952 125-210)
# Chain of NKX2-5 (Homo sapiens, UniProt P52952 125-210) (P52952 125-210): as the sequence (P52952 125-210 R139K) above, with K15R counted along it
# Chain of HOXB6 (Homo sapiens, UniProt P17509 132-218, K202E) (P17509 132-218 K202E): as the sequence (P17509 132-218) above, with K71E counted along it
# Chain of PRRX1 (Homo sapiens, UniProt P54821 80-166, F113S) (P54821 80-166 F113S): as the sequence (P54821 80-166) above, with F34S counted along it
# Chain of ALX1 (Homo sapiens, UniProt Q15699 118-204, L144V) (Q15699 118-204 L144V): as the sequence (Q15699 118-204 L144R) above, with R27V counted along it
# Chain of HOXA7 (Homo sapiens, UniProt P31268 116-202) (P31268 116-202): as the sequence (P31268 116-202 W177C) above, with C62W counted along it
Sequence,binding signal (HOXA7 [1]),binding signal (PRRX1 [2]),binding signal (HOXB6 [3]),binding signal (ALX1 [4]),binding signal (ALX3 [5]),binding signal (ALX1 [6]),binding signal (HOXC10),binding signal (ALX3 [7]),binding signal (PROP1 [8]),binding signal (PROP1 [9]),binding signal (ALX3 [10]),binding signal (ALX3 [11]),binding signal (PROP1 [12]),binding signal (HOXA7 [13]),binding signal (ALX1 [14]),binding signal (ALX3 [15]),binding signal (PRRX1 [16]),binding signal (HOXB6 [17]),binding signal (NKX2-5 [18]),binding signal (NKX2-5 [19])
ATAATTAC,"12.2 upbm affinity estimate (log intensity, higher = more binding, comparable within an allelic series)","11.6 upbm affinity estimate (log intensity, higher = more binding, comparable within an allelic series)","10.2 upbm affinity estimate (log intensity, higher = more binding, comparable within an allelic series)","11.8 upbm affinity estimate (log intensity, higher = more binding, comparable within an allelic series)","8.56 upbm affinity estimate (log intensity, higher = more binding, comparable within an allelic series)","11.5 upbm affinity estimate (log intensity, higher = more binding, comparable within an allelic series)","12.4 upbm affinity estimate (log intensity, higher = more binding, comparable within an allelic series)","12.5 upbm affinity estimate (log intensity, higher = more binding, comparable within an allelic series)","11.6 upbm affinity estimate (log intensity, higher = more binding, comparable within an allelic series)","11.4 upbm affinity estimate (log intensity, higher = more binding, comparable within an allelic series)","10.7 upbm affinity estimate (log intensity, higher = more binding, comparable within an allelic series)","10.3 upbm affinity estimate (log intensity, higher = more binding, comparable within an allelic series)","7.95 upbm affinity estimate (log intensity, higher = more binding, comparable within an allelic series)","9.02 upbm affinity estimate (log intensity, higher = more binding, comparable within an allelic series)","12.5 upbm affinity estimate (log intensity, higher = more binding, comparable within an allelic series)","8.66 upbm affinity estimate (log intensity, higher = more binding, comparable within an allelic series)","13.5 upbm affinity estimate (log intensity, higher = more binding, comparable within an allelic series)","12.6 upbm affinity estimate (log intensity, higher = more binding, comparable within an allelic series)",–,–
AGTAATTA,"12.3 upbm affinity estimate (log intensity, higher = more binding, comparable within an allelic series)","11.7 upbm affinity estimate (log intensity, higher = more binding, comparable within an allelic series)","10.3 upbm affinity estimate (log intensity, higher = more binding, comparable within an allelic series)","12.2 upbm affinity estimate (log intensity, higher = more binding, comparable within an allelic series)","8.6 upbm affinity estimate (log intensity, higher = more binding, comparable within an allelic series)","11.8 upbm affinity estimate (log intensity, higher = more binding, comparable within an allelic series)","12.5 upbm affinity estimate (log intensity, higher = more binding, comparable within an allelic series)","12.8 upbm affinity estimate (log intensity, higher = more binding, comparable within an allelic series)","11.9 upbm affinity estimate (log intensity, higher = more binding, comparable within an allelic series)","11.9 upbm affinity estimate (log intensity, higher = more binding, comparable within an allelic series)","11 upbm affinity estimate (log intensity, higher = more binding, comparable within an allelic series)","10.6 upbm affinity estimate (log intensity, higher = more binding, comparable within an allelic series)","7.94 upbm affinity estimate (log intensity, higher = more binding, comparable within an allelic series)","8.88 upbm affinity estimate (log intensity, higher = more binding, comparable within an allelic series)","12.7 upbm affinity estimate (log intensity, higher = more binding, comparable within an allelic series)","8.73 upbm affinity estimate (log intensity, higher = more binding, comparable within an allelic series)","13.6 upbm affinity estimate (log intensity, higher = more binding, comparable within an allelic series)","12.7 upbm affinity estimate (log intensity, higher = more binding, comparable within an allelic series)",–,–
TTAATTAA,"12.2 upbm affinity estimate (log intensity, higher = more binding, comparable within an allelic series)","12.1 upbm affinity estimate (log intensity, higher = more binding, comparable within an allelic series)","10.3 upbm affinity estimate (log intensity, higher = more binding, comparable within an allelic series)","12.3 upbm affinity estimate (log intensity, higher = more binding, comparable within an allelic series)","8.75 upbm affinity estimate (log intensity, higher = more binding, comparable within an allelic series)","11.9 upbm affinity estimate (log intensity, higher = more binding, comparable within an allelic series)","12.3 upbm affinity estimate (log intensity, higher = more binding, comparable within an allelic series)","13 upbm affinity estimate (log intensity, higher = more binding, comparable within an allelic series)","12.3 upbm affinity estimate (log intensity, higher = more binding, comparable within an allelic series)","12.4 upbm affinity estimate (log intensity, higher = more binding, comparable within an allelic series)","11.7 upbm affinity estimate (log intensity, higher = more binding, comparable within an allelic series)","11.6 upbm affinity estimate (log intensity, higher = more binding, comparable within an allelic series)","8.42 upbm affinity estimate (log intensity, higher = more binding, comparable within an allelic series)","8.85 upbm affinity estimate (log intensity, higher = more binding, comparable within an allelic series)","12.9 upbm affinity estimate (log intensity, higher = more binding, comparable within an allelic series)","8.98 upbm affinity estimate (log intensity, higher = more binding, comparable within an allelic series)","13.7 upbm affinity estimate (log intensity, higher = more binding, comparable within an allelic series)","12.5 upbm affinity estimate (log intensity, higher = more binding, comparable within an allelic series)",–,–
CACGTCCC,–,–,–,–,–,–,–,–,–,–,–,–,–,–,–,–,–,–,"8.94 upbm affinity estimate (log intensity, higher = more binding, comparable within an allelic series)","8.96 upbm affinity estimate (log intensity, higher = more binding, comparable within an allelic series)"
